Usually inhibition stands for the change of the read-out against control, counted positive when it falls.

Screen size: about 4,700 compounds; about 360 (7.7%) were called active. These entries were drawn from the full list. Unmarked numbers belong to inactive results.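 How the source made its calls: active means inhibition above a cutoff derived from the DMSO control wells (cut at about 30% in these data); inactive means the rest.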

A short description of this test: bead signal artefacts at single dose – biochemical, AlphaScreen, triplicate, counter-screen for MITF inhibitor project (AID 1259376). As to conditions: LysRS AlphaScreen counterscreen, signal interference, at 2.6 µM, stronger effect = higher value.
In the case of `COC(=O)C(C)CN1CCN(Cc2ccc3c(c2)OCO3)CC1` (stereo unspecified), the inhibition is 13.8%.

`Cc1cc(NC(=O)CNCCCN(C)C)no1`: the inhibition is 1.07%.

Take `O=C(OCCN1CCOCC1)c1c(Cl)nc2sccn12`: the inhibition was 10.9%.

On to `Cc1ccc(C)n1C(Cc1ccccc1)C(=O)O` (stereo unspecified), for which the inhibition is -2%.

Regarding `Cc1ccc(NC(=O)CNCCCSc2ccccc2)cc1C`, the inhibition is 20.6%.

Turning to `COc1cccc(C(=O)N2CCN(Cc3cc(OC)c(OC)cc3OC)CC2)c1`, the inhibition was 7.33%.

As for `O=C(O)CCCCCNC(=O)/C(=C\c1ccco1)NC(=O)c1ccccc1`, the inhibition was -2.96%.

On to `COCc1nc2ccccc2n1CCc1noc(-c2ccco2)n1`, for which the inhibition is -8.54%.

For `COc1ccc(C(=O)N2CCN(Cc3ccccc3C(F)(F)F)CC2)cc1OC`, the inhibition was 20.4%.

Take `CCN1CCN(CC(=O)N/N=C/c2cccc(Cl)c2)CC1`: the inhibition was 3.65%.

Regarding `Cc1cc(C(C)(C)C)ccc1OCCN1CCNCC1`, the inhibition was -9.28%.

Consider `COC(=O)CSc1nc(C2CC2)nc2ccccc12`, for which the inhibition is 9%.

Turning to `O=C1NC(c2ccccc2[N+](=O)[O-])C(C(=O)c2cccs2)C(O)(C(F)(F)F)N1` (stereo unspecified), the inhibition was 12.5%.

As for `CS(=O)(=O)N1CCN(Cc2cccc(Cl)c2)CC1`, the inhibition was -4.82%.

As for `C[C@@H](OCc1ccccc1)[C@@H]1NC(=O)[C@H]2CN(C(=O)Nc3cccc(F)c3)CCN2C1=O`, the inhibition was 1.57%.

Take `COC(=O)c1cccc(NS(=O)(=O)c2ccc3ccccc3c2)c1C`: the inhibition is 21.9%.

In the case of `Cn1c(=NC(=O)COc2ccccc2)sc2cc(S(C)(=O)=O)ccc21`, the inhibition is 12.4%.

As to `C=CCNC(=O)c1sc(=S)n(CC)c1N`, the inhibition was -4.06%.

As to `CC(C)(C)n1nnnc1C(c1ccc2ncccc2c1)N1CCSCC1` (stereo unspecified), the inhibition is 30.7% (active).

Take `CCc1cccc(OCCOCCn2ccnc2)c1`: the inhibition is -2.1%.

In the case of `CCN1CCN(CCOCCOc2ccc([N+](=O)[O-])cc2)CC1`, the inhibition is 9.29%.

`c1cc2c(cc1CNc1nc(Nc3ccc(N4CCOCC4)cc3)c3ncn(C4CCCCC4)c3n1)OCO2`: the inhibition was -14.4%.

`CCOc1ccc(CN2CCCN(C)CC2)cc1`: the inhibition is 0.42%.

For the compound `CCS(=O)(=O)N1CCN(C2CCCCC2C)CC1` (stereo unspecified), the inhibition was 7.29%.

For `COc1cccc(/C=C(\C#N)c2nc3ccccc3[nH]2)c1OCc1ccc(Cl)cc1Cl`, the inhibition was 0.18%.

Regarding `COc1cc2nc(-c3cccc(C(C)=O)c3)nc(N)c2cc1OC`, the inhibition was 13.2%.

As to `COc1ccc(C(=O)COC(=O)CNS(=O)(=O)/C=C/c2ccc(C)cc2)cc1OC`, the inhibition is 5.32%.

Take `CCCCCCOC(=O)c1cc(C(=O)OCCCCCC)c(C)nc1C`: the inhibition was -5.97%.

With `Cc1ccc(C)c(OCCN2CCOCC2)c1C`, the inhibition is 17.5%.

For the compound `CC(C)CO/N=C1\C[C@@H](O)[C@@H](O)[C@@H]2[C@@H]3C(=O)N([C@@H](C)c4ccccc4)C(=O)[C@@H]3CC[C@@H]12`, the inhibition is -1.34%.

For the compound `Cc1nc(NC(=O)c2cc(Br)ccc2Cl)sc1C`, the inhibition is 12.2%.

In the case of `CCN(CC(=O)NCc1ccc(Cl)cc1)Cn1nnc2ccccc21`, the inhibition was -7.45%.

For `COc1ccc(Br)cc1CN1CCN(C(=O)c2cccnc2)CC1`, the inhibition was -9.47%.

Turning to `CC(=O)NS(=O)(=O)c1ccc(-c2ccc(C=C(C#N)C#N)o2)cc1`, the inhibition was 3.05%.

Consider `N#C/C(=C/c1ccc(-c2ccc3c(c2)C(=O)NC3=O)o1)C(=O)O`, for which the inhibition was 13.4%.

As to `Cc1ccc(C(C)C)c(OCCN2CCNCC2)c1`, the inhibition is -3.79%.

Turning to `COC(=O)C1(C)NC(c2ccc(C)cc2)C2C(=O)N(c3ccc(F)cc3)C(=O)C21` (stereo unspecified), the inhibition was 11.6%.

As to `CN(CCc1ccccn1)Cc1cccnc1`, the inhibition is 22.1%.

With `COc1ccc(OC)c(CN2CCN(Cc3ccc(Cl)cc3)CC2)c1`, the inhibition was 15.1%.

For `Cc1cccc(CSc2n[nH]c(=O)[nH]c2=O)c1`, the inhibition was -7.01%.

In the case of `CCN1CCN(CCCOc2ccc(C(C)=O)cc2OC)CC1`, the inhibition is 19.6%.

With `CCOc1ccccc1N1CCN(Cc2cc(OC)c(O)c([N+](=O)[O-])c2)CC1`, the inhibition was 16.9%.

Turning to `CCCS(=O)(=O)N1CCN(Cc2ccccc2Br)CC1`, the inhibition was 13.6%.

Regarding `COC(=O)c1sc(NC(=O)c2ccccc2C)c(C#N)c1C`, the inhibition is -2.84%.

For the compound `O=[N+]([O-])c1ccc(OCc2nnc(SCCN3CCOCC3)n2-c2ccccc2)cc1`, the inhibition was -4.47%.

Turning to `CC(=O)N1CCN(CC(=O)Nc2ccc(C)c(F)c2)CC1`, the inhibition was 5.18%.

For the compound `COc1cccc(CN2CCC(C(=O)NCCc3ccccc3)CC2)c1`, the inhibition was 13.6%.

As to `COc1ccc(NC(=O)c2cc3n(n2)C(C(F)(F)F)CC(c2ccc(OC)c(OC)c2)N3)cc1OC` (stereo unspecified), the inhibition is -6.86%.

For `COc1ccc(CN2CCN(Cc3ccccc3OC)CC2)cc1Br`, the inhibition is 7.62%.

Consider `Cc1cc(NC(=O)/C=C/C(=O)N(CC(=O)NC2CCCC2)c2ccc(F)cc2)no1`, for which the inhibition is 10.1%.

For the compound `O=C(O)CCCCC1SCC2NC(=O)NC21O` (stereo unspecified), the inhibition was 98.9% (active).

As to `CC(=O)N1CCN(C(=O)c2ccc(N3CC4CC(C3)c3cccc(=O)n3C4)c(NC(=O)c3cccnc3)c2)CC1` (stereo unspecified), the inhibition was -7.87%.

On to `O=C(c1cccs1)N1CCC(N2CCN(Cc3ccccc3)CC2)CC1`, for which the inhibition was -5.37%.

As for `CN(CCc1ccccn1)CC(=O)N1CCc2ccccc21`, the inhibition was -7.9%.

For the compound `COc1ccc(CN2CCN(Cc3cccnc3)CC2)cc1OCc1ccccc1`, the inhibition is 10.3%.

For `COc1cc(CN2CCN(Cc3ccc(C)cc3)CC2)c([N+](=O)[O-])cc1OC`, the inhibition is 13.5%.

The record behind these values is PubChem BioAssay AID1259376 (The Scripps Research Institute Molecular Screening Center, 2018).
